The record followed here is PubChem BioAssay AID1259421 (Broad Institute, 2018).

The structures appear in SMILES notation. “And” between values parts separate entries of the source, which are not always exact repeats. Identical values can stand only once. Out of some 6,400 compounds screened, about 610 (9.5%) were called active. No stated cut-off is given here; in the data, active means activity change below about -70%; inconclusive means no clear call, values can overlap the other calls; inactive means above that. The entries come from a sample that favours actives as a whole. More than one record can exist for a structure, and the calls need not agree.

This test can be described thus: T. gondii ME49Luc in HeLa cells, luciferase assay, 72 h, no IFN-y (AID 1259421). The following applies: stronger effect = lower value, concentration not given here.
In the case of `CO[C@H]1CC(O[C@@H]2/C(C)=C/C[C@@H]3C[C@@H](C[C@]4(CC[C@H](C)[C@@H](C5CCCCC5)O4)O3)OC(=O)[C@@H]3C=C(C)/C(=N/O)[C@H]4OC/C(=C\C=C\[C@@H]2C)[C@]43O)O[C@@H](C)C1O` (some centres not stated), the activity change, negative = inhibition was -64.5% (inactive) and -40.6% (inactive).

Turning to `CC(C)(C)c1cnc(CSc2cnc(NC(=O)C3CCNCC3)s2)o1`, the activity change, negative = inhibition was -71.7% (active). As for `O=C(O)CC(S)C(=O)O` (configuration not stated), the activity change, negative = inhibition is 11.1% (inactive). For `Cc1ncc(NC(=O)c2ccc(CN3CCN(C)CC3)c(C(F)(F)F)c2)cc1Nc1nccc(-c2cccnc2)n1`, the activity change, negative = inhibition is -77.9% (active). On to `Cc1ccn(-c2cc(Cl)ccc2[C@@H](Oc2cc(-c3ccc(C[C@H](N)C(=O)O)cc3)nc(N)n2)C(F)(F)F)n1`, for which the activity change, negative = inhibition was 16.1% (inactive).

Take `Cc1cn(-c2cc(NC(=O)c3ccc(C)c(Nc4nccc(-c5cccnc5)n4)c3)cc(C(F)(F)F)c2)cn1`: the activity change, negative = inhibition is -85.2% (active) and -76.5% (active). For `CC(=O)O[C@@]12CO[C@@H]1C[C@H](O)[C@@]1(C)C(=O)[C@H](O)C3=C(C)[C@@H](OC(=O)[C@H](O)[C@@H](NC(=O)OC(C)(C)C)c4ccccc4)C[C@@](O)([C@@H](OC(=O)c4ccccc4)[C@H]21)C3(C)C` the value was -73.3% (active) and -80.3% (active).

`CC(=O)[C@H]1CCC2C3CCC4=CC(=O)CC[C@]4(C)C3[C@H](OC(=O)CCC(=O)O)C[C@@]21C` (some centres not stated): the activity change, negative = inhibition is -2.62% (inactive). Next, `COc1cc(/C=C/C(=O)O[C@H]2CC[C@]34CC35CC[C@]3(C)[C@@H](C(C)CCC=C(C)C)CC[C@@]3(C)C5CCC4C2(C)C)ccc1O` (some centres not stated): 9.65% (inactive); `CCCCCCn1c(=O)c2c(ncn2C)n(C)c1=O`: 11.4% (inactive); `O=C(O)CN(CCN(CC(=O)O)CC(=O)O)CC(=O)O`: 1.89% (inactive). For `O=C(N/N=C/c1ccc([N+](=O)[O-])o1)c1ccc(O)cc1` the value was -85.5% (active); for `NCC[C@@H](O)C(=O)N[C@@H]1C[C@H](N)[C@@H](O[C@H]2O[C@H](CN)[C@@H](O)[C@H](O)[C@H]2O)[C@H](O)[C@H]1O[C@H]1O[C@H](CO)[C@@H](O)[C@H](N)C1O` (some centres not stated), 22.8% (inactive); for `C[C@@H]1CC[C@]2(C(=O)O)CC[C@]3(C)C(=CCC4[C@@]5(C)CC[C@H](O)C(C)(C)C5CC[C@]43C)C2[C@H]1C` (some centres not stated), 8.22% (inactive). Next, `CCOc1ccc(Cc2cc([C@@]34OC[C@@](CO)(O3)[C@@H](O)[C@H](O)[C@H]4O)ccc2Cl)cc1`: 12.2% (inactive); `COc1ccc2[nH]c(I)c(CCNC(C)=O)c2c1`: 14.7% (inactive) and -1.11% (inactive); `CC(C)C1C2CCC(C2)C1N` (configuration not stated): -31.8% (inactive). As to `COC(=O)[C@@]12OC[C@]34[C@H]([C@@H](O)[C@@H]1O)[C@@]1(C)CC(=O)C(=O)C(C)[C@@H]1C[C@H]3OC(=O)[C@H](OC(=O)/C=C(\C)C(C)C)[C@@H]24` (some centres not stated), the activity change, negative = inhibition was -83.7% (active). Next, `C#C[C@]1(O)CC[C@@H]2C3[C@H](C)CC4=C(CCC(=O)C4)[C@H]3CC[C@@]21C` (some centres not stated): 5.27% (inactive); `Cc1ccc(S(N)(=O)=O)cc1`: 13.5% (inactive). Next, `COc1cc(-c2coc3cc(OCc4ccccc4)c(OC)c(O)c3c2=O)cc(OCc2ccccc2)c1OC`: -39.8% (inactive).

Take `C[N+](C)(C)C[C@H](O)CC(=O)O`: the activity change, negative = inhibition was 9.13% (inactive). Next, `CC[C@H](C)n1cc(C)c2c(C(=O)NCc3c(C)cc(C)[nH]c3=O)cc(-c3ccc(N4CCNCC4)nc3)cc21`: 1.27% (inactive).

As to `Nc1nc(=O)n([C@@H]2O[C@H](CO)[C@@H](O)[C@@H]2F)cc1I`, the activity change, negative = inhibition is 9.84% (inactive). For `CCOc1ccc(-n2c([C@@H](C)N(Cc3cccnc3)C(=O)Cc3ccc(OC(F)(F)F)cc3)nc3ncccc3c2=O)cc1` the value was -0.654% (inactive). Next, `O=C(CN1CCNCC1)NC1CCCCC1`: -5.36% (inactive); `O=C(/C=C/c1ccc(CN(CCO)CCc2c[nH]c3ccccc23)cc1)NO`: -83.9% (active). Consider `CCCCCCCCN=c1ccn(CCCCCCCCCCn2ccc(=NCCCCCCCC)cc2)cc1`, for which the activity change, negative = inhibition is -74.7% (active). For `CCCSc1nc(N[C@@H]2C[C@@H]2c2ccc(F)c(F)c2)c2nnn([C@@H]3C[C@H](OCCO)[C@H](O)[C@H]3O)c2n1` the value was 5.35% (inactive); for `O=C(O)CCC/C=C\C[C@@H]1[C@@H](/C=C/[C@@H](O)COc2cccc(Cl)c2)[C@H](O)C[C@@H]1O`, 11.1% (inactive) and 5.18% (inactive) and 11% (inactive); for `Oc1c(Cl)cc(Cl)cc1Sc1cc(Cl)cc(Cl)c1O`, -82.5% (active) and -6.64% (inactive). Next, `C[C@]12CC[C@@H]3c4ccc(O)cc4CC[C@H]3[C@@H]1C[C@@H](O)[C@@H]2O`: -0.302% (inactive); `COC1CCN(C(=O)c2cc(Cc3n[nH]c(=O)c4ccccc34)ccc2F)CC1`: 11.9% (inactive); `Cc1cc2ncc(-c3ccccc3)nc2cc1C`: 459% (inactive).

As to `O=C1CCC[C@@H]2[C@@H]3CCC[N+]4([O-])CCC[C@H](CN12)[C@@H]34` (some centres not stated), the activity change, negative = inhibition was -1.57% (inactive). Next, `CCOC(=O)CSCCC1NC(C(=O)O)CS1` (configuration not stated): 6.06% (inactive) and 14% (inactive); `COc1ccc2c(c1OC)C(=O)O[C@@H]2C1c2c(cc3c(c2OC)OCO3)CCN1C` (some centres not stated): 8.49% (inactive). Take `C=C1/C(=C/C=C2\CCC[C@]3(C)[C@@H]([C@H](C)/C=C/[C@@H](C)C(C)C)CC[C@@H]23)C[C@@H](O)C[C@@H]1O`: the activity change, negative = inhibition was -75% (active). For `C[C@H]1[C@H](C)CC[C@]2(C(=O)O)CC[C@]3(C)C(=CCC4[C@@]5(C)C[C@@H](O)[C@H](O)[C@@](C)(CO)C5[C@H](O)C[C@]43C)[C@H]12` (some centres not stated) the value was -87.6% (active). Next, `C[C@@H]1CC[C@H]2[C@@H](C)C(O)O[C@@H]3O[C@]4(C)CC[C@@H]1[C@]32OO4` (some centres not stated): -85.4% (active); `O=C(O)CN1C(=O)c2cccc3cccc(c23)C1=O`: 4.44% (inactive) and 1.05% (inactive). `NC(=O)c1nc(F)c[nH]c1=O`: the activity change, negative = inhibition was 2.13% (inactive). Next, `CC(C)(C)NC(=O)N[C@H](C(=O)N1C[C@H]2[C@@H]([C@H]1C(=O)NC(CC1CCC1)C(=O)C(N)=O)C2(C)C)C(C)(C)C` (some centres not stated): 0.503% (inactive); `CC(C)[C@](O)(c1ccc2cc(OC(F)F)c(OC(F)F)cc2c1)c1cn[nH]n1`: 29.6% (inactive).

For the compound `O=C(O)c1cc(N=Nc2ccc(O)c(C(=O)O)c2)ccc1O`, the activity change, negative = inhibition was 7.94% (inactive). For `CCCCNc1ncc(-c2ccc(CN3CCOCC3)cn2)c(NC2CCC(O)CC2)n1` (configuration not stated) the value was -67.2% (inactive); for `N=[N+]=CC(=O)CC[C@H](N)C(=O)O`, 0.432% (inactive). Next, `CC1(O)C(O)C(CO)OC1n1cnc2c(NC3CCCC3)nc(Cl)nc21` (configuration not stated): 13.4% (inactive).

Regarding `COc1cc2c(cc1O)CC[C@@H]1[C@@H]2CC[C@]2(C)[C@@H](O)CC[C@@H]12`, the activity change, negative = inhibition was -44.5% (inactive).

As to `O=C(c1ccc(F)cc1)C1CCN(CCCCc2ccccc2)CC1`, the activity change, negative = inhibition is 3.6% (inactive) and 8.67% (inactive). For `COc1cccc2c1C(=O)c1c(O)c3c(c(O)c1C2=O)C[C@@](O)(C(=O)CO)C[C@@H]3OC1C[C@H](N)[C@H](O)[C@H](C)O1` (some centres not stated) the value was -87.6% (active); for `O[C@H]([C@H](O)[C@@H]1CO1)[C@H]1CO1`, 5.39% (inactive).
